The full ranking holds about 33,000 sequences; the median of “E-score (-0.5 to 0.5)” is about -0.012, and the highest 2% start at about 0.27. What follows is part of a selection rich in the highest values, with near analogues and random picks from the rest.
target: T1, Vhr1 (UniProt P40522); test: PBM E-score (8-mer binding enrichment) (E-score (-0.5 to 0.5)); higher = stronger / more preferred TF binding; details: protein concentration: 200 nM; construct: GST-full length
T1 sequence: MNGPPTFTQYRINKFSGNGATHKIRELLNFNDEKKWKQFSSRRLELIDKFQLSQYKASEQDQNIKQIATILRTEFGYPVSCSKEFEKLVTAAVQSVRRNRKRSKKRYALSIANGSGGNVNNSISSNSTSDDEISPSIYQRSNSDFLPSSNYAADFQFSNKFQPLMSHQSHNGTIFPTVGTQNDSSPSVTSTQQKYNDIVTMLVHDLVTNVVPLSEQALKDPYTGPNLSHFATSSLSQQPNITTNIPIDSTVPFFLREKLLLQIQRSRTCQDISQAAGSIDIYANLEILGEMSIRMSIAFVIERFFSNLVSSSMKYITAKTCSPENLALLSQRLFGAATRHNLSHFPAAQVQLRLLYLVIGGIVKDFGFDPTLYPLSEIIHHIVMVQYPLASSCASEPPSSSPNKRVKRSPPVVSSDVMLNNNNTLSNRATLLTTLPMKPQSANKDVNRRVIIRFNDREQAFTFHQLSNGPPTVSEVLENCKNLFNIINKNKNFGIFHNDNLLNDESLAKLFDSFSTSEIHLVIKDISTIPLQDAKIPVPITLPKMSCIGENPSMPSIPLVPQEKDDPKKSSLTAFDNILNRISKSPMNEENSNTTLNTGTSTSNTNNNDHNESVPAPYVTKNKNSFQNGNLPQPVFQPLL
Protocol: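 Universal 'all 10-mer' protein binding microarrays (Agilent AMADID 015681) probed with GST-tagged S. cerevisiae TFs (full-length or DBD) made by in vitro transcription/translation (PURExpress), about 100-200 nM. Bound TF was detected with fluorescent anti-GST. Each ungapped 8-mer (which stands for itself and its reverse complement) is scored by the PBM enrichment score (E-score), a modified Wilcoxon-Mann-Whitney statistic from -0.5 to +0.5, computed with the Universal PBM Analysis Suite. Scale: above 0.35 generally sequence-specific binding.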

Row | Sequence | PBM E-score
1 | GCCGCCCA | 0.128
2 | ATACTGTA | 0.224
3 | GGGTCAGA | -0.0746
4 | CAGGGTGA | 0.114
5 | GCTCATAC | -0.135
6 | GCAATGAC | 0.103
7 | CGTCATTA | -0.122
8 | AGGTGTGC | 0.163
9 | ATCAGCTA | 0.0387
10 | ATGATGAC | 0.303
11 | GCTATGAC | 0.201
12 | TGCCACAA | 0.0692
13 | AGCGGTCG | -0.301
14 | GGTAATCA | 0.288
15 | GAGTCAAA | 0.312
16 | ACACTCAC | 0.281
17 | CAAAACAA | -0.13
18 | GTTCAAAC | -0.0829
19 | GGAGTCCA | 0.163
20 | GAGAGTCA | 0.43
21 | AGGGGCGG | 0.348
22 | AATCAAGG | 0.0679
23 | CTCACCAA | 0.265
24 | CCTATGAC | 0.0237
25 | AACCCCTA | -0.0392

Row | Sequence | PBM E-score
26 | ACAGTCAT | 0.318
27 | ATTCACGC | 0.117
28 | AGGACTAA | 0.054
29 | GGTAGTAA | -0.193
30 | GGTGCACA | 0.0381
31 | ACCTTACT | -0.129
32 | GCATCCAC | 0.0832
33 | AACCCTGA | 0.286
34 | CGTAATCC | -0.104
35 | GCAGCGAC | 0.167
36 | AGGATTGG | -0.0691
37 | GACATGAC | 0.202
38 | AATTTAGT | 0.256
39 | CAACTCAG | 0.0745
40 | AACTCGGA | 0.0616
41 | TATAGTCA | 0.318
42 | ACTAGACG | -0.048
43 | ACTCGCTA | 0.133
44 | AGTCGGTA | -0.0272
45 | ACCGCGCC | -0.0598
46 | GAAGATCA | -0.185
47 | GGTCGGCA | -0.138
48 | AGATCTGC | -0.0821
49 | AACCATGA | 0.351
50 | CAAGTCAC | 0.284

Row | Sequence | PBM E-score
51 | ACACGACA | 0.0664
52 | ACCCAGGC | 0.302
53 | CAATCAAA | -0.008
54 | GAATCAGA | 0.319
55 | GCACACCC | 0.139
56 | CTGAATTA | -0.00808
57 | AGCCTGAC | -0.0744
58 | CAAGTCAG | 0.208
59 | ATTAACTG | 0.224
60 | CGCAGTCA | 0.363
61 | CACAGACG | 0.104
62 | CTCTTGGA | 0.0822
63 | CCCCCTAC | -0.185
64 | GCCTTAGA | -0.114
65 | ATAGGCCG | -0.229
66 | ACGACTTC | 0.0846
67 | ATCCTACC | 0.0595
68 | AACCCACA | 0.168
69 | GACTCGGA | 0.278
70 | ACGTGTTC | -0.219
71 | ACCGCCAC | 0.0902
72 | AAGATTAC | -0.0671
73 | ACTCAATC | 0.293
74 | CGTTGCCC | -0.166
75 | AGTGATAG | -0.0174

Row | Sequence | PBM E-score
76 | AGGGTGGG | 0.282
77 | GTCTGAAA | -0.0548
78 | AAAGTCAG | 0.119
79 | GCTGATGA | 0.185
80 | GAATTAGA | -0.172
81 | CCTTAGAC | -0.16
82 | CATGGGTA | 0.27
83 | CCCTTCTA | -0.218
84 | AAAAGAGG | -0.134
85 | CTGGAGAC | 0.0265
86 | GACCCATA | 0.251
87 | ACGAGTCA | 0.43
88 | TACTCACA | 0.285
89 | CGTACTCC | -0.0124
90 | GCACAGCA | 0.128
91 | GACCAGAC | -0.141
92 | CACCCTGA | 0.245
93 | AGAGTCGG | 0.329
94 | GCTTAGAA | -0.117
95 | AGAGTCCC | -0.205
96 | CATGAGCC | 0.159
97 | GATGATGA | 0.144
98 | CACTCAAC | 0.0922
99 | ACCCGCCC | 0.428
100 | CACTACAC | 0.163

Row | Sequence | PBM E-score
101 | AAGAGGAT | -0.0743
102 | TCGAATCA | 0.253
103 | CTTAATCA | 0.214
104 | CCGAATCG | 0.101
105 | ATGCAGTC | 0.184
106 | GCACACAC | 0.178
107 | AGTCACAG | 0.425
108 | CTCTCCAG | -0.232
109 | ATTCATTC | 0.165
110 | CACCGCCA | 0.242
111 | ATCACCCA | 0.223
112 | ATGATTGA | 0.344
113 | ACGATTGA | 0.0265
114 | CTGAATCC | 0.224
115 | GTGACTTA | 0.259
116 | CGCGCGCA | 0.259
117 | AATCAGGG | 0.133
118 | GAATCATA | 0.397
119 | ATGTGTGG | 0.08
120 | AAGACTAA | 0.116
121 | AGACTAAC | 0.0491
122 | ACAGTATC | -0.14
123 | GTGGGGTA | 0.22
124 | CAGGGGCG | 0.301
125 | CCTGTGGA | -0.166

Row | Sequence | PBM E-score
126 | ACGAACCC | -0.119
127 | CGCTCACA | 0.137
128 | CATAATCA | 0.308
129 | ACCTTGCG | -0.0156
130 | CAATCAGA | -0.0178
131 | CCTATCAA | -0.182
132 | CGACAGAG | 0.0418
133 | AGACCTGC | -0.147
134 | ACAGTTGG | -0.02
135 | ACTCATCA | 0.32
136 | ATATCTGC | 0.104
137 | GTAATGTA | -0.131
138 | CGCGATTC | 0.278
139 | CCATTCGA | -0.172
140 | GAGTCTCA | 0.256
141 | ATAGGGCG | -0.0674
142 | AGACTCGC | 0.136
143 | ATTCGAGC | -0.0346
144 | AGGCAAAG | -0.192
145 | CGGACTCC | 0.2
146 | ACGGTAGT | 0.125
147 | AATCATTG | 0.283
148 | ATAGCAAG | 0.161
149 | CATCATCC | 0.119
150 | CCCGATGA | 0.273

Row | Sequence | PBM E-score
151 | CGCTCCCC | -0.16
152 | AGTCAGTG | 0.375
153 | ACTCACAC | 0.39
154 | GAGACTTA | -0.164
155 | CACACAGA | 0.263
156 | AGACTCCA | 0.133
157 | AAGGGCTC | -0.218
158 | CCCGCTAG | -0.249
159 | CCCGACTA | 0.206
160 | GGGATCAA | -0.109
161 | CTTGCGGC | -0.0654
162 | ATGTGTGC | 0.12
163 | CGAGTCCC | 0.186
164 | GATATGCA | -0.0288
165 | AGTCGCAG | 0.24
166 | GACTCGTA | 0.327
167 | CAAGGGCG | -0.203
168 | CGAATCAC | 0.331
169 | GCGAGACC | -0.049
170 | GATACATA | 0.332
171 | GACTCATC | 0.452
172 | ACTCTCAG | -0.0997
